# ± gives the standard deviation of the averaged measurements. The full data set covers some 6,200 targets. This sample favours those with the largest changes.
# Experiments:
# Assay in all cases: NP40-soluble protein abundance relative to vehicle (solubility fold change) (ratio); higher = more soluble protein in presence of AMP-PNP
# [1] = molecular target: T1, A0A087WXD1|Q96T83 (UniProt Q96T83)
# T1 sequence (whole entry): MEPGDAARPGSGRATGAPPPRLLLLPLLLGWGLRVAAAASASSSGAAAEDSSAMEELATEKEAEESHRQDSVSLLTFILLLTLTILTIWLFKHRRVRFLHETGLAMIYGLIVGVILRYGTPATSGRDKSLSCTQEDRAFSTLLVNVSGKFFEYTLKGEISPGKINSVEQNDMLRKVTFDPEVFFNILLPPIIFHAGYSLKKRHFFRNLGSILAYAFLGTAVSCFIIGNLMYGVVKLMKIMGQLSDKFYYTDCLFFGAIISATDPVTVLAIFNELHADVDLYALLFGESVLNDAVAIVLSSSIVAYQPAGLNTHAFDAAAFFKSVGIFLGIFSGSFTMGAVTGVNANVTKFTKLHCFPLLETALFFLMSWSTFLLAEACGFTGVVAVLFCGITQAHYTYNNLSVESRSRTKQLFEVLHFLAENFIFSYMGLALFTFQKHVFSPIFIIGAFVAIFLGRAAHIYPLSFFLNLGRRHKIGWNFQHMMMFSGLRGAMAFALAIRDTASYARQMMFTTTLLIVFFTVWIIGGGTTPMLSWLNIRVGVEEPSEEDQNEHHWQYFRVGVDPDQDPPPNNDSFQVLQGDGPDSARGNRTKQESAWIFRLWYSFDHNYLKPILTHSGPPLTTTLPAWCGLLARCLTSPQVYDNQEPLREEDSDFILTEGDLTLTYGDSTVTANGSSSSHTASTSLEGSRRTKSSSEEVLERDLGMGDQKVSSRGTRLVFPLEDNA
# Procedure, shortened: (§1)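 In three independent experiments, Jurkat crude lysate made by Dounce homogenisation was treated for 10 min at room temperature and then 3 min at 37 °C with eight concentrations ranging from 0.1 to 10 mM. It was then solubilised with 0.8% NP40 plus benzonase for 60 min at 4 °C and ultracentrifuged. The supernatant was TMT-labelled for LC-MS/MS, and each value is the fold change against the detergent-processed vehicle for the same replicate, using vsn-normalised intensities.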
# [2] = molecular target: A0A087WY00|F8W6H6|Q9Y4I1|Q9Y4I1-2|G3V394|Q9Y4I1-3 (UniProt Q9Y4I1)
# Procedure, shortened: as §1
# [3] = molecular target: T2, A0A087WYG2|E9PFH7|Q9UPT6 (UniProt Q9UPT6)
# T2 sequence (whole entry): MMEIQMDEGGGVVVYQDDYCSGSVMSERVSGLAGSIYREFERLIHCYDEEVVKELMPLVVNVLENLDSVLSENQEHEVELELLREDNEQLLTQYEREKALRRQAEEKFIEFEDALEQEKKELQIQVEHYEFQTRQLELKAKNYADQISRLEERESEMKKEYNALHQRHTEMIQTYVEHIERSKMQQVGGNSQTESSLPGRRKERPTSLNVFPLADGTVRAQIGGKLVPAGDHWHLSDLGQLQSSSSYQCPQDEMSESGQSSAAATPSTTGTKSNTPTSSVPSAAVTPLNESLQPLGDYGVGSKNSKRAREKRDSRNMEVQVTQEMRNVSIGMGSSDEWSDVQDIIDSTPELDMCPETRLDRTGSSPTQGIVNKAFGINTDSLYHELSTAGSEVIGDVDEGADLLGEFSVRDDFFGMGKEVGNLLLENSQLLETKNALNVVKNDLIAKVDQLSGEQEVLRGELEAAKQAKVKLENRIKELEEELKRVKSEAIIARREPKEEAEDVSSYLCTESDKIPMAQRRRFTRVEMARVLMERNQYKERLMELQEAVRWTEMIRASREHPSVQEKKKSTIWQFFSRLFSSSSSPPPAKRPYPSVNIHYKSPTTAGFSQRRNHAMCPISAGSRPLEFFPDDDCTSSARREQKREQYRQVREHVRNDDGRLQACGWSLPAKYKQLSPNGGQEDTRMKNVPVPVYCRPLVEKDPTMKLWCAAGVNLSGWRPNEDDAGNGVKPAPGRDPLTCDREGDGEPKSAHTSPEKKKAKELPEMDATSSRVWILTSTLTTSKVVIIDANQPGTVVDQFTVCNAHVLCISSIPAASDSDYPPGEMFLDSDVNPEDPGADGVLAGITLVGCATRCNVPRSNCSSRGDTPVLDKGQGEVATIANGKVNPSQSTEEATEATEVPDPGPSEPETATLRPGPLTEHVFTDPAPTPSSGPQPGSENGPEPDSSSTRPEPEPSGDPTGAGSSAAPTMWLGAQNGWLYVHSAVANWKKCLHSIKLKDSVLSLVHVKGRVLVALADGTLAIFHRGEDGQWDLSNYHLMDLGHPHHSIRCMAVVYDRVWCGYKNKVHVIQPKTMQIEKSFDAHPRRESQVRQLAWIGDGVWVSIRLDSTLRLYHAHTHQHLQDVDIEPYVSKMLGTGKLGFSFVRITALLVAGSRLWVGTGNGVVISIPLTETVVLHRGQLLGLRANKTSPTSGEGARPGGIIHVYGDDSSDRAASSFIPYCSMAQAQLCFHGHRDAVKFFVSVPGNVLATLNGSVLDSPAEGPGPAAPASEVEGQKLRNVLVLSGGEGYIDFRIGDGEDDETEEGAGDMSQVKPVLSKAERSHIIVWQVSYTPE
# Procedure, shortened: as §1
# [4] = molecular target: T3, A0A087WYN9|Q7Z478 (UniProt Q7Z478)
# T3 sequence (whole entry): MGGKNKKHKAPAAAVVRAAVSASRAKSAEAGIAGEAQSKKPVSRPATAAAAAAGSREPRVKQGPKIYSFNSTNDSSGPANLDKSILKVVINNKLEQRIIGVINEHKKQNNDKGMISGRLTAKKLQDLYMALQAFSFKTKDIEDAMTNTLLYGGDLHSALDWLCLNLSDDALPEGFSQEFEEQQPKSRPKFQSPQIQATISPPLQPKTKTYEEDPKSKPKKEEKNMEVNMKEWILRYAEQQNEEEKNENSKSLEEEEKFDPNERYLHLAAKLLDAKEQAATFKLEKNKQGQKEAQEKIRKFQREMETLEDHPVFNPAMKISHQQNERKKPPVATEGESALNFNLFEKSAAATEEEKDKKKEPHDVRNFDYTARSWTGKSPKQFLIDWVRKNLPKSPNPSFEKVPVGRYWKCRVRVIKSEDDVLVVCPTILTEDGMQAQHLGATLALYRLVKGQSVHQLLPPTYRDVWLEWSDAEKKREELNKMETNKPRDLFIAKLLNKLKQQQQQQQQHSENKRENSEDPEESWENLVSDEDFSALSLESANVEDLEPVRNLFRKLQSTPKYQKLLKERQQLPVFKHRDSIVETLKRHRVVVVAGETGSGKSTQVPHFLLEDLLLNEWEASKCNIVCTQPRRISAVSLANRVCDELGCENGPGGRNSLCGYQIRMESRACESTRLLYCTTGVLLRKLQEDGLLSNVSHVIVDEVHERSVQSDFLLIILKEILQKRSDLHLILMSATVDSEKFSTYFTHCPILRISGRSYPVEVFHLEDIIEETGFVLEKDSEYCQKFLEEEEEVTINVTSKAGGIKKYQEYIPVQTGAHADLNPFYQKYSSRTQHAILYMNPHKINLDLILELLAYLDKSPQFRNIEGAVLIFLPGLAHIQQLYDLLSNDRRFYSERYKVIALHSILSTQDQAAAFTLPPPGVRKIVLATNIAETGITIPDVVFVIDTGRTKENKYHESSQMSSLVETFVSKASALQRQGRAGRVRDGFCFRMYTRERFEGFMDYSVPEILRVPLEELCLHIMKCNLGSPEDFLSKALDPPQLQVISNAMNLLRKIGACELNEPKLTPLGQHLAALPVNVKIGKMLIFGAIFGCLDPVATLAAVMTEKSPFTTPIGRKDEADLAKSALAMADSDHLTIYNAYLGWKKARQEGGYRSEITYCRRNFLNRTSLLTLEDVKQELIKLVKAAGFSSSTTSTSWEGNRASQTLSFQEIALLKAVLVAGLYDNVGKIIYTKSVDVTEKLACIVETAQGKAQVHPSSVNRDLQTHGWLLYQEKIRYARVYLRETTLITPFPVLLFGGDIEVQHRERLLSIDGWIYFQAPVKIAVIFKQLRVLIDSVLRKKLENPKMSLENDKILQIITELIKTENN
# Procedure, shortened: as §1
# [5] = tested on: A0A087WZ62
# Procedure, shortened: as §1
# [6] = molecular target: T4, A0A087X0V5|P29728|P29728-2 (UniProt P29728)
# T4 sequence (whole entry): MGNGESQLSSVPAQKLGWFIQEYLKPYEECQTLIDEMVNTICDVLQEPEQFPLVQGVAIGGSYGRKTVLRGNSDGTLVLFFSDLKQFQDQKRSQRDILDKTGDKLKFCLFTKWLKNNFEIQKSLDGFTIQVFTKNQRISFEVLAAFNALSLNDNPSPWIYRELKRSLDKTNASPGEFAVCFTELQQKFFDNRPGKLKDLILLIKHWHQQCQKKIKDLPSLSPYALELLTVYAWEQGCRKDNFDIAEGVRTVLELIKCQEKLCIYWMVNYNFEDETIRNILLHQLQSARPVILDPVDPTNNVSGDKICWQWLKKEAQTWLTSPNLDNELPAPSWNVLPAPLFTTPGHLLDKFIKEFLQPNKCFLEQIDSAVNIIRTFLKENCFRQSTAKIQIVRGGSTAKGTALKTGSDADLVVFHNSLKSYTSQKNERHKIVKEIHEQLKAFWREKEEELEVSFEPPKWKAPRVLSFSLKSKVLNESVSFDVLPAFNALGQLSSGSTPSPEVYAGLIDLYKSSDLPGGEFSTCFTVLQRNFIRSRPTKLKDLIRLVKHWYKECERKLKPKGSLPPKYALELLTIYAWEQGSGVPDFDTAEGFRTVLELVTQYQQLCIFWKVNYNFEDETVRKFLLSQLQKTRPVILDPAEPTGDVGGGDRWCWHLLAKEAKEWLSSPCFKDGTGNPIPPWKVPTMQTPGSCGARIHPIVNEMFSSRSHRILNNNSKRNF
# Procedure, shortened: as §1
# [7] = molecular target: A0A087X1K6|H0YK05|Q9Y2Y9 (UniProt Q9Y2Y9)
# Procedure, shortened: as §1
# [8] = molecular target: A0A087X1Z1|A0A0G2JPW5|A0A0G2JQX1|A0A0G2JSA7|Q96RT8|Q96RT8-2 (UniProt Q96RT8)
# Procedure, shortened: as §1
# [9] = molecular target: A0A096LP25|Q2M2I8|Q2M2I8-2 (UniProt Q2M2I8)
# Procedure, shortened: as §1
# A0A087WY00|F8W6H6|Q9Y4I1|Q9Y4I1-2|G3V394|Q9Y4I1-3, sequence (Q9Y4I1 whole entry, one chain of several): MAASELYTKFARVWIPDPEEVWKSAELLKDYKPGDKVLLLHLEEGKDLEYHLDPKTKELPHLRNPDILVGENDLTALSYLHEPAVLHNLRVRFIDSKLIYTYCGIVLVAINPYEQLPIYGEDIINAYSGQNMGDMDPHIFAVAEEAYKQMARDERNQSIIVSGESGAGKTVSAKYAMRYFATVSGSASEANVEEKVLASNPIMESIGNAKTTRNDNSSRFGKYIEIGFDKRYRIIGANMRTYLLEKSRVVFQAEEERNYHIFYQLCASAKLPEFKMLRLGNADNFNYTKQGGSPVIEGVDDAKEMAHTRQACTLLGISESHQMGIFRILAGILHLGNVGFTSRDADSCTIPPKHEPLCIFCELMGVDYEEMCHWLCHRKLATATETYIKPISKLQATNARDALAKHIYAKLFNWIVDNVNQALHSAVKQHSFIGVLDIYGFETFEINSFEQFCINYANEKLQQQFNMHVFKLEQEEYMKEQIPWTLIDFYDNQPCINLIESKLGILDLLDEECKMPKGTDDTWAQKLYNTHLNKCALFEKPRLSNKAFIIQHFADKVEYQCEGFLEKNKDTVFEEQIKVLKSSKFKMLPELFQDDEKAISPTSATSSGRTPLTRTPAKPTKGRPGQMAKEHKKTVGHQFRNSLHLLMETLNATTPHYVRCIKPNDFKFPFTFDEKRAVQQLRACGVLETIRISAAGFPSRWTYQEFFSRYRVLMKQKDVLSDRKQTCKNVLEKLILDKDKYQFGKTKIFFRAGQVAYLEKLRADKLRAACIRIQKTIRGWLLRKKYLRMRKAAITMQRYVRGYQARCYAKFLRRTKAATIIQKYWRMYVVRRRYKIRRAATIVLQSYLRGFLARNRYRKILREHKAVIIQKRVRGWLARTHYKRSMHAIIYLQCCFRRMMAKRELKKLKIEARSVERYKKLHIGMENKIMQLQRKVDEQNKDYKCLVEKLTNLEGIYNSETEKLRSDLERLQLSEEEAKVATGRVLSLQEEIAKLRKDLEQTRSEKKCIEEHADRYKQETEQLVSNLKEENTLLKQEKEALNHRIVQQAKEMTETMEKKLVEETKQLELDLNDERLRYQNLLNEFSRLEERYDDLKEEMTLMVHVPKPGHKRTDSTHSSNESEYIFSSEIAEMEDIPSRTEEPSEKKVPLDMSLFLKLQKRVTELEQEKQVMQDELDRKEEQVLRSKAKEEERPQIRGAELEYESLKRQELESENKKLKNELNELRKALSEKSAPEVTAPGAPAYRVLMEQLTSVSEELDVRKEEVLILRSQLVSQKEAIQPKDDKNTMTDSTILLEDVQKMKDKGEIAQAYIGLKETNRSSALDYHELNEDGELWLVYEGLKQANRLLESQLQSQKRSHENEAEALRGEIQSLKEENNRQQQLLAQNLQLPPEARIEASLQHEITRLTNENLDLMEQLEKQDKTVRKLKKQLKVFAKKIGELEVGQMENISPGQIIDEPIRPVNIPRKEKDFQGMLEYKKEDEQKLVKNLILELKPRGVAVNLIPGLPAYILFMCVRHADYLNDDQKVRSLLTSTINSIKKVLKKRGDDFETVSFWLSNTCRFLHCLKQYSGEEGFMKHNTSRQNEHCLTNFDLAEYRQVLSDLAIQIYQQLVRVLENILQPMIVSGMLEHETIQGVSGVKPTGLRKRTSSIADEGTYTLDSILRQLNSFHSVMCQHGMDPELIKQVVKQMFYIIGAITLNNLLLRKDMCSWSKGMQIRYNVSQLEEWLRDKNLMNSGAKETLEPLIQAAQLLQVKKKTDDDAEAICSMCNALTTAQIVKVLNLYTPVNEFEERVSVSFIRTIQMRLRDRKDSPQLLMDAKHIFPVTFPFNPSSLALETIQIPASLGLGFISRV
# A0A096LP25|Q2M2I8|Q2M2I8-2, sequence (Q2M2I8 whole entry, looked up, one chain of several): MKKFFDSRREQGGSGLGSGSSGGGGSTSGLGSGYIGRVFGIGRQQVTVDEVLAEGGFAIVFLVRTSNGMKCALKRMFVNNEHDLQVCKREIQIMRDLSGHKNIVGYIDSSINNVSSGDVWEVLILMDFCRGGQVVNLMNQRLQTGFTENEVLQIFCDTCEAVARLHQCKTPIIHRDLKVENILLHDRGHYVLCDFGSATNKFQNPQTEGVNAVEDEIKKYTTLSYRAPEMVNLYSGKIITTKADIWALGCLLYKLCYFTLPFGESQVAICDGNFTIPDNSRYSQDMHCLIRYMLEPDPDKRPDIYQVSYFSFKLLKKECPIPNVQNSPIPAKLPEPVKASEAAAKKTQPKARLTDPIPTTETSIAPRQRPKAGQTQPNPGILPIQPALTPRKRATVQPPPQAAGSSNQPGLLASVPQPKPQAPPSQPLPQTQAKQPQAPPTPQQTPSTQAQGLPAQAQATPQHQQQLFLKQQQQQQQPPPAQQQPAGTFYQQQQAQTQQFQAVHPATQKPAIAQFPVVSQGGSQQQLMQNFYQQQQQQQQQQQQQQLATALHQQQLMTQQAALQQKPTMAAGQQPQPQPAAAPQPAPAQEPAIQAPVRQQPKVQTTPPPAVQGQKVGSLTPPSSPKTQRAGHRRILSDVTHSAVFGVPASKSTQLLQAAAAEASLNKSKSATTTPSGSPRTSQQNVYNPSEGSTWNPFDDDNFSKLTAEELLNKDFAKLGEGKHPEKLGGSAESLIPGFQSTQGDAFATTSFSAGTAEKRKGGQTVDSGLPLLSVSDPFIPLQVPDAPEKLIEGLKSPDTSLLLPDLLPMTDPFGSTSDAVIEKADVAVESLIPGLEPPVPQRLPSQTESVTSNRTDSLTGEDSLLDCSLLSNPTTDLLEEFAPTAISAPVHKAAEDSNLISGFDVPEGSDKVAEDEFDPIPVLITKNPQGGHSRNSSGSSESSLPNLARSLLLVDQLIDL
# A0A087X1K6|H0YK05|Q9Y2Y9, sequence (Q9Y2Y9 whole entry, one chain of several): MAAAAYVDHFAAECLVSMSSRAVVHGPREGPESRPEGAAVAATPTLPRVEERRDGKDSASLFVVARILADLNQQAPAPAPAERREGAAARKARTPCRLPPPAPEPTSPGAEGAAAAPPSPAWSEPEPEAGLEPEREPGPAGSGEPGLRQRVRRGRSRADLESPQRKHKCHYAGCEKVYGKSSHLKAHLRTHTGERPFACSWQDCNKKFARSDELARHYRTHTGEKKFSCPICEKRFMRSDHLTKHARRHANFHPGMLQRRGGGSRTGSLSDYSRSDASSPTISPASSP
# A0A087X1Z1|A0A0G2JPW5|A0A0G2JQX1|A0A0G2JSA7|Q96RT8|Q96RT8-2, sequence (Q96RT8 whole entry, one chain of several): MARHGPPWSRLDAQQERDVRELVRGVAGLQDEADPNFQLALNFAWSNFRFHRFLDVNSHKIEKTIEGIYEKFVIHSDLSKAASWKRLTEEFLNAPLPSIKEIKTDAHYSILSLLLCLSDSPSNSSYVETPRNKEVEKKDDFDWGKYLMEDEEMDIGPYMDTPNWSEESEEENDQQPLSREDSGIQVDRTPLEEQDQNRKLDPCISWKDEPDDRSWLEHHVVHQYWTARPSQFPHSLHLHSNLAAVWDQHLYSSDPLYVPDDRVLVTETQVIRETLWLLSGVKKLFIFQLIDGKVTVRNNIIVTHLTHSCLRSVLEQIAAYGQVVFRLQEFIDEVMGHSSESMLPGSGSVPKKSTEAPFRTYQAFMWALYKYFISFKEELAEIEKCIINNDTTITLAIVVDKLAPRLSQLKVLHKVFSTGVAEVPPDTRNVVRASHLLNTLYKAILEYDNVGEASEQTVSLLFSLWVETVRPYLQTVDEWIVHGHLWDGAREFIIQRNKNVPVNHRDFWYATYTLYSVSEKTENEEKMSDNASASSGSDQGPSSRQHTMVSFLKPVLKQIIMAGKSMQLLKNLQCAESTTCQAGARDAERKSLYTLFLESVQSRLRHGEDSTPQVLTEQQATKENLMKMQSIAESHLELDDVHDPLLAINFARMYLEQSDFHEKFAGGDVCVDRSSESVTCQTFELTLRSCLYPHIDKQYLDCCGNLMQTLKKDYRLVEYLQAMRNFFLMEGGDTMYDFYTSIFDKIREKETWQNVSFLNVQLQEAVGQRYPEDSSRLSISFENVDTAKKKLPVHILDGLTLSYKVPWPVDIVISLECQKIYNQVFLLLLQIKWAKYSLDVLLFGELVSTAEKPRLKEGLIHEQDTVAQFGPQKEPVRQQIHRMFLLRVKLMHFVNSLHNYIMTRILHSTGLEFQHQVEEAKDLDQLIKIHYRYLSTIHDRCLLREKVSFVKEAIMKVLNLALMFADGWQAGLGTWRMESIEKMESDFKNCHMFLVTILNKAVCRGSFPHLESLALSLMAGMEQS
smiles,measurement,setting,value
Nc1ncnc2c1ncn2[C@@H]1O[C@H](COP(=O)(O)OP(=O)(O)NP(=O)(O)O)[C@@H](O)[C@H]1O [adenylyl imidodiphosphate],NP40-soluble protein abundance,[1]; concentration: 1mM,0.971 ± 0.05
same,NP40-soluble protein abundance,[1]; concentration: 2mM,0.973 ± 0.015
same,NP40-soluble protein abundance,[1]; concentration: 4mM,0.958 ± 0.033
same,NP40-soluble protein abundance,[1]; concentration: 6mM,0.948 ± 0.038
same,NP40-soluble protein abundance,[1]; concentration: 8mM,0.935 ± 0.027
same,NP40-soluble protein abundance,[1]; concentration: 10mM,0.9324 ± 0.0081
same,NP40-soluble protein abundance,[2]; concentration: 1mM,1.9 ± 0.27
same,NP40-soluble protein abundance,[2]; concentration: 2mM,1.97 ± 0.29
same,NP40-soluble protein abundance,[2]; concentration: 4mM,2.07 ± 0.28
same,NP40-soluble protein abundance,[2]; concentration: 6mM,2 ± 0.31
same,NP40-soluble protein abundance,[2]; concentration: 8mM,1.96 ± 0.29
same,NP40-soluble protein abundance,[2]; concentration: 10mM,2.01 ± 0.24
same,NP40-soluble protein abundance,[3]; concentration: 1mM,1.01 ± 0.034
same,NP40-soluble protein abundance,[3]; concentration: 2mM,1.03 ± 0.025
same,NP40-soluble protein abundance,[3]; concentration: 4mM,1.03 ± 0.025
same,NP40-soluble protein abundance,[3]; concentration: 6mM,0.988 ± 0.026
same,NP40-soluble protein abundance,[3]; concentration: 8mM,0.981 ± 0.022
same,NP40-soluble protein abundance,[3]; concentration: 10mM,1 ± 0.023
same,NP40-soluble protein abundance,[4]; concentration: 1mM,1.31 ± 0.067
same,NP40-soluble protein abundance,[4]; concentration: 2mM,1.49 ± 0.079
same,NP40-soluble protein abundance,[4]; concentration: 4mM,1.73 ± 0.18
same,NP40-soluble protein abundance,[4]; concentration: 6mM,1.9 ± 0.22
same,NP40-soluble protein abundance,[4]; concentration: 8mM,2.01 ± 0.24
same,NP40-soluble protein abundance,[4]; concentration: 10mM,2.1 ± 0.29
same,NP40-soluble protein abundance,[5]; concentration: 1mM,0.976 ± 0.026
same,NP40-soluble protein abundance,[5]; concentration: 2mM,0.963 ± 0.027
same,NP40-soluble protein abundance,[5]; concentration: 4mM,0.931 ± 0.022
same,NP40-soluble protein abundance,[5]; concentration: 6mM,0.952 ± 0.014
same,NP40-soluble protein abundance,[5]; concentration: 8mM,0.946 ± 0.028
same,NP40-soluble protein abundance,[5]; concentration: 10mM,0.936 ± 0.017
same,NP40-soluble protein abundance,[6]; concentration: 1mM,1.13 ± 0.0059
same,NP40-soluble protein abundance,[6]; concentration: 2mM,1.07 ± 0.091
same,NP40-soluble protein abundance,[6]; concentration: 4mM,1.26 ± 0.049
same,NP40-soluble protein abundance,[6]; concentration: 6mM,1.24 ± 0.086
same,NP40-soluble protein abundance,[6]; concentration: 8mM,1.358 ± 0.011
same,NP40-soluble protein abundance,[6]; concentration: 10mM,1.29 ± 0.02
same,NP40-soluble protein abundance,[7]; concentration: 1mM,0.998 ± 0.029
same,NP40-soluble protein abundance,[7]; concentration: 2mM,0.998 ± 0.03
same,NP40-soluble protein abundance,[7]; concentration: 4mM,0.971 ± 0.024
same,NP40-soluble protein abundance,[7]; concentration: 6mM,1.01 ± 0.016
same,NP40-soluble protein abundance,[7]; concentration: 8mM,0.991 ± 0.03
same,NP40-soluble protein abundance,[7]; concentration: 10mM,0.996 ± 0.0047
same,NP40-soluble protein abundance,[8]; concentration: 1mM,0.946 ± 0.021
same,NP40-soluble protein abundance,[8]; concentration: 2mM,1 ± 0.057
same,NP40-soluble protein abundance,[8]; concentration: 4mM,0.951 ± 0.032
same,NP40-soluble protein abundance,[8]; concentration: 6mM,0.972 ± 0.029
same,NP40-soluble protein abundance,[8]; concentration: 8mM,0.962 ± 0.018
same,NP40-soluble protein abundance,[8]; concentration: 10mM,0.96 ± 0.016
same,NP40-soluble protein abundance,[9]; concentration: 1mM,1.07 ± 0.02
same,NP40-soluble protein abundance,[9]; concentration: 2mM,1.11 ± 0.041
same,NP40-soluble protein abundance,[9]; concentration: 4mM,1.11 ± 0.026
same,NP40-soluble protein abundance,[9]; concentration: 6mM,1.09 ± 0.024
same,NP40-soluble protein abundance,[9]; concentration: 8mM,1.08 ± 0.02
same,NP40-soluble protein abundance,[9]; concentration: 10mM,1.11 ± 0.012
